An excerpt weighted towards active compounds, which were near 1.9% of everything screened.
EBNA-1 inhibitor: EBNA-1 DNA-binding inhibitors, primary screen, biochemical, fluorescence polarization; inhibition, % at 14.8 µM; 300,000 tested, 0.34% active; AID 1950, 2009; in the data active = inhibition above about 28%
Rev-erbA mod: modulators of Rev-erb alpha DNA binding, primary screen, biochemical, FITC-DNA, fluorescence polarization, uHTS; Rev-erbα–FITC-DNA binding, 90 min; activity, % at 10 µM; 370,000 tested, 0.79% active; AID 1259318, 2017;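 active = activity above about 14%, limit read from the data; passing the limit was not always enough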;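 also: 0% = DMSO wells with 35 nM protein and 100% = DMSO wells with 750 nM protein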
p47phox inh: p47phox/p22phox peptide binding inhibitors, primary screen, biochemical, uHTS, NADPH oxidase regulatory subunit; fluorescence polarization, 2 h; inhibition, % at 24.7 µM; 220,000 tested, 0.53% active;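 active = inhibition above about 30%, limit read from the data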;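 also: 0% = p47phox with labelled peptide and 100% = labelled peptide alone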
ZTA DNA inh: counter-screen for EBNA-1 inhibitors: inhibitors of Epstein-Barr virus ZTA; P03206; ZTA-DNA binding, fluorescence polarization; inhibition, % at 11 µM; 320,000 tested, 0.15% active; AID 2234; in the data active = inhibition above about 33%
Target sequence (P03206 whole entry, looked up): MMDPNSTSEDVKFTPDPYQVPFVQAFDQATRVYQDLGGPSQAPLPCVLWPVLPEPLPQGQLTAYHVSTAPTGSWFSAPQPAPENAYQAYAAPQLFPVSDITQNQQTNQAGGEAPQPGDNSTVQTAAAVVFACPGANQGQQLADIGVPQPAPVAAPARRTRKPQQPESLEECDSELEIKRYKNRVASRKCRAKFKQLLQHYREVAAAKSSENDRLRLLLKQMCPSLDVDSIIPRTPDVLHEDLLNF
PG9 binder: binders of HIV-1 gp120 antibody PG9, primary screen, biochemical, TR-FRET; HIV-1 gp120 / PG9 antibody interaction; TR-FRET gp120-PG9 antibody binding; inhibition, % at 6.7 µM; 360,000 tested, 0.43% active; AID 624416, 2012; in the data active = inhibition above about 8.5%
aDG glyco act: activators of alpha-DG glycosylation, primary screen, uHTS, Pro5-aDG cells, AlphaScreen. activation, % at 10 µM. 360,000 tested, 0.22% active. alpha-DG glycosylation AlphaScreen (IIH6); 0% Pro5, 100% B10-LARGE cell signal;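 active = activation of at least 8% versus controls, or a plate z-score of at least 8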;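 also: Pro5 are CHO cells carrying HIG-tagged alpha-DG that lacks glycosylation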
PG9 binder conf: binders of anti-gp120 antibody PG9, confirmation, biochemical, TR-FRET; TR-FRET PG9 antibody binding; shares compounds with PG9 binder; 1,500 tested, 90% active; inhibition, % at 6.7 µM; AID 651571, 2012; in the data active = inhibition above about 9%
PGV04 Ab binding: binders of control antibody PGV04, counter-screen for PG9 antibody binder project, biochemical, TR-FRET, distinct HIV envelope site; TR-FRET PGV04 antibody-gp120 binding; 1,500 tested, 95% active; inhibition, % at 6.7 µM; shares compounds with PG9 binder; in the data active = inhibition above about 9.5%
NR1D1 mod conf: modulators of Rev-erb alpha DNA binding, confirmation, biochemical, FITC-DNA, fluorescence polarization, single point | shares compounds with Rev-erbA mod | 90 min | AID 1259319, 2017 | 3,000 tested, 61% active | activation, % at 25 µM;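 active = activation at or above a set limit, or at least 3 SD above the negative control mean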;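 also: 0% = 35 nM protein with DMSO and 100% = 750 nM protein high control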
RORg DNA counter: modulation of RORgamma DNA binding, dose response, counter-screen for Rev-erb alpha modulator project, biochemical, fluorescence polarization, FITC-DNA; shares compounds with Rev-erbA mod; purified RORgamma protein-FITC-DNA binding; IC50, µM; 910 tested, 8% active; AID 1259320, 2017;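 active = Compounds whose fitted half-maximal concentration for disrupting protein-DNA binding is below 10 micromolar; the record names Rev-erb in its text, so the target is in doubt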
* marks the source's active call; other numbers are inactive results; i = inactive; nt = no result given.

SMILES	EBNA-1 inhibitor	Rev-erbA mod	p47phox inh	ZTA DNA inh	PG9 binder	aDG glyco act	PG9 binder conf	PGV04 Ab binding	NR1D1 mod conf	others
CCOC(=O)c1cnc2cc(-c3ccc(Cl)cc3)nn2c1N	-11	20*	-7	-5	1	0	nt	nt	0
CC1CN(S(=O)(=O)c2ccc(C(=O)Nc3sc4c(c3C(N)=O)CCN(C)C4)cc2)CC(C)O1 (stereo not given)	nt	nt	-9	nt	nt	nt	nt	nt	nt
COC(=O)[C@]12C[C@H](CC(=O)NCc3ccccc3)C(=O)N(Cc3cccc4ccccc34)C1=C[C@H](C1CCCC1)O[C@@H]2C	nt	0	nt	nt	nt	nt	nt	nt	nt
Cc1cc(C)cc(OCc2nc3ncc(Br)cc3[nH]2)c1	-2	62*	nt	12	34*	0	47*	63*	38*	RORg DNA counter=>40
CCOc1ccccc1-c1nc(-c2cc3ccc(C)cc3[nH]c2=O)no1	-24	66*	9	2	18*	0	13*	27*	44*
O=C(COC(=O)c1sc2ccccc2c1Cl)Nc1ncc(Cl)cc1Cl	15	52*	-51	2	21*	3	22*	45*	36*	RORg DNA counter=>40
Cc1nc(SCc2nc3ccccc3[nH]2)c2oc3ccccc3c2n1	-8	-6	-9	14	-5	0	nt	nt	nt
O=C(c1ccc(F)cc1F)N1CCC(Oc2cccnc2)CC1	nt	-4	nt	nt	nt	nt	nt	nt	nt
O=c1c2cc3cc(Cl)ccc3nc2ncn1N1CCCCC1	nt	-2	nt	nt	nt	nt	nt	nt	nt
COCCn1c(=NC(=O)c2ccc3c(c2)OCCO3)sc2cc(S(N)(=O)=O)ccc21	-3	29*	nt	3	7	2	nt	nt	38*	RORg DNA counter=i
CCOc1ccc2nc(SCC(=O)Nc3cc(C)on3)c(C)cc2c1	-16	58*	nt	13	28*	0	33*	51*	15
O=C(CSc1nnc(-c2cccnc2)n1C1CCCCC1)N1CCCC1	nt	5	nt	nt	nt	nt	nt	nt	nt
O=C(CCN1C(=O)c2cccc3cccc(c23)C1=O)Nc1ccon1	-11	43*	-12	-13	12*	0	17*	36*	30*
Cc1ccc(Cl)cc1-n1c(SCC(=O)NCCC2=CCCCC2)nc2n[nH]c(C)c2c1=N	-12	29*	nt	-15	14*	0	15*	20*	15
Cc1nc(NC(=O)c2ccc(OCC(C)C)cc2)sc1Cc1ccc2c(c1)OCO2	1	-1	-30	-10	-1	0	nt	nt	nt
CCOc1ccc(-n2c(SCC(=O)Nc3nccs3)nc3c(c2=O)SCC3)cc1	12	-4	0	-7	-1	0	nt	nt	nt
N#Cc1c(N)nc2c3c(sc(=N)c2c1N)NC(=O)CC3c1ccccc1 (stereo not given)	-8	29*	-51	-9	57*	0	55*	71*	41*	RORg DNA counter=>40
CC(C)C(=O)N1CC[C@H]2[C@H](CCCN2Cc2ccccc2)C1	nt	7	nt	nt	nt	nt	nt	nt	nt
COc1cc(NC(=O)C2=C(N3CCOCC3)/C(=C/c3ccc(Cl)cc3)CC2)cc(OC)c1OC	-4	1	-13	-2	-1	1	nt	nt	nt
O=C(CN1CCCC1)NCc1ccccc1	8	-5	nt	6	-3	0	nt	nt	nt
COc1cc(C(=O)Nc2ccc(Oc3ncnc4sc(-c5ccccc5)cc34)cc2)cc(OC)c1OC	-2	30*	-12	-7	7	0	nt	nt	-9
Cc1ccc(-c2cc3ncc(C#N)c(N)n3n2)cc1	11	47*	-20	4	37*	0	48*	63*	12
Cc1ccc(C(=O)C2=C(O)C(=O)N(Cc3cccnc3)C2c2cccc(Oc3ccccc3)c2)o1 (stereo not given)	8	-3	nt	3	48*	nt	47*	54*	nt
CCc1nc(SCC(=O)Nc2ccc3c(c2)OCCO3)c2oc3ccccc3c2n1	-5	172*	39*	-6	50*	1	68*	83*	169*	RORg DNA counter=i
COc1ccc(C(=O)Cn2cnc3ccc(Cl)cc3c2=O)cc1F	4	33*	nt	9	21*	0	36*	48*	32*	RORg DNA counter=i
SMILES	EBNA-1 inhibitor	Rev-erbA mod	p47phox inh	ZTA DNA inh	PG9 binder	aDG glyco act	PG9 binder conf	PGV04 Ab binding	NR1D1 mod conf	others
Cc1ccc(NC(=O)CSc2nc3ccccc3c3nc4ccccc4n23)cc1	-8	58*	27	13	3	0	nt	nt	10
C[C@H](O)[C@@H]1CN2CCc3ccc(-c4ccc5c(c4)OCO5)cc3[C@@H]2C[C@@H]1N(C)C(=O)Nc1ccccc1	nt	-3	nt	nt	nt	nt	nt	nt	nt
O=C(Nc1nc(-c2cccc(Br)c2)cs1)Oc1ccccc1	-10	1	7	-2	0	0	nt	nt	nt
O=C(COc1ccc2ccccc2c1Br)NNC(=O)Nc1ccccc1	24	281*	7	8	37*	0	41*	48*	381*	RORg DNA counter=4*
COc1ccc(S(=O)(=O)N2CCOCC2)cc1NC(=O)c1ccc(S(=O)(=O)N2CCCCC2)cc1	nt	0	nt	nt	0	0	nt	nt	nt
C#CCCN([C@H](C(=O)OC)C(C)CC)S(=O)(=O)c1ccccc1Br (stereo not given in full)	nt	6	nt	nt	nt	nt	nt	nt	nt
Cc1ccc2nc(SCC(=O)Nc3cc(C)on3)c(C)cc2c1	-9	40*	nt	-3	18*	0	26*	44*	21*

Screening data (PubChem BioAssay)
